# Measurements taken from the supplement of paper PMC10338343.
# ± gives the standard deviation. Whole data set: some 6,600 sequences, median “pre-steady-state target cleavage rate” near 0.07, cut for the highest 2% near 0.72. The list comes from a sample in which the highest values are over-represented; it also holds similar and randomly drawn sequences.
# Tested on: MIWI (PIWIL1) piRISC loaded with Kctd7 piRNA (30 nt)
# Experiment: pre-steady-state target cleavage rate (min^-1); MIWI and MILI are mouse PIWI proteins and EfPiwi is from a freshwater sponge; tags in brackets are library labels; higher = faster piRNA-guided slicing of the target
# Details: guide: Kctd7 piRNA 5'p-UGUUAAUCUCUCAGAGAAGGUGACAGUGAU; auxiliary factor: 500 nM mouse GTSF1
# Description: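 Cleave-'n-Seq: a library of target RNAs (target site embedded in constant flanks, ACAGCATTCCGCGTTAGTGATATCCG... 5' flank; DNA-blocked outside the site) at 0.1 nM was incubated with 1 nM active mouse MILI or MIWI piRISC (synthetic 5'-monophosphorylated piRNA guide) with or without 500 nM mouse GTSF1 at 33 °C for 1 min to 16 h. Uncleaved targets were sequenced and normalised to non-target controls, and the pooled three trials were fitted to a burst-and-steady-state model to give the pre-steady-state cleavage rate (min^-1; k3 is constrained to at most 1e-4). Sequence is the target site only; target names encode pairing extent (gX:gY) and contiguous / 1-mismatch / 2-mismatch / bulge geometry. Fits with R² ≤ 0 are excluded.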
row,Sequence,pre-steady-state target cleavage rate
1,UUCACUGUCACCUUCUCUGAGAGUUUUACA,0.559 ± 0.12
2,UAGUCUGUCACCUUUUCUGAGAGAUUAACA,0.542 ± 0.029
3,UAGUCUCACACCUUCUCUGAGAGAUUAUGA,0.0207 ± 0.0066
4,UACACUGUCACCUUGCUCUGAGAGAUUAACA,1.01 ± 0.17
5,UACACUCUCACCUUCUCUGAGAGAUUAACA,0.444 ± 0.031
6,UUCUCUGUCAGCUUCUCUGAGAGAUUAACA,0.586 ± 0.028
7,UACACUGUCACCUUGUCUGAGAGUUUAACA,0.442 ± 0.11
8,UACUGUGUCACCUUCUCUGAGAGAUUAACA,0.63 ± 0.027
9,UACACUGUCAACCUUCUCUGAGAGAUUAACA,0.193 ± 0.016
10,AUCACUGUCACCUUUCUGAGAGAUUAACA,0.532 ± 0.025
11,AUGACUGUCACCUUCACUGAGAGAUUAACA,0.541 ± 0.032
12,UAGACUAUCACCUUCUCUGAGAGAUUAACA,0.56 ± 0.026
13,UUCACUGUCACCUAGUCUGAGAGAUUUUGA,0.111 ± 0.03
14,UUCCCUGUCACCUUCUCUGAGAGAUUAACA,0.502 ± 0.037
15,UUCACUCAGACCUUCUCUGAGAGAUUAUGA,0.0052 ± 0.0036
16,UAGACUGUCACCUUCUCUGAGAAGAUUAACA,0.0399 ± 0.0084
17,UAGUGACACAGCUUCUCUGAGAGAUUAUGA,0.00591 ± 0.0022
18,AUCAGACUCACCUUCUCUGAGAGAUUAAGA,0.159 ± 0.028
19,UAGUGACAGACCCUUCUCUGAGAGAUUAACA,0.0893 ± 0.016
20,UAGACAGUCACCUUCUCUGAGAGAUUAUCA,0.252 ± 0.029
21,AUCACCUGUCACCUUCUCUGAGAGAUUAACA,0.742 ± 0.05
22,AUCACUGUCACCUAGACUGAGAGAUUAAGA,0.0119 ± 0.0058
23,UAGUCUGUCUCCUUCUGUGAGAGAUUAACA,0.536 ± 0.028
24,UAGUGACUGACCUUCUCUGAGAGAUUAUGA,0.00985 ± 0.0048

row,Sequence,pre-steady-state target cleavage rate
1,AUGUCUGUCACCUUCUCUGAGAGAUUAACA,0.604 ± 0.024
2,UUCACUGUCACCUUCUCUGAGGGAUUAACA,0.51 ± 0.024
3,UAGUCUGUCACCAUCUCUGAGAGAUUAUGA,0.021 ± 0.0082
4,UAGACUGUGACCAUCUCUGAGAGAUUAACA,0.359 ± 0.025
5,UACACUGUCACCUUCACUGAGAGAUUUUGA,0.302 ± 0.099
6,UUCCUGUCACCUUCUCUGAGAGAUUAACA,0.633 ± 0.037
7,AUCACUGUCGCCUUCUCUGAGAGAUUAACA,0.819 ± 0.053
8,UAGUCUGUCACCUUCUCUGACAGAUUUACA,0.0113 ± 0.0036
9,UUGUGUGUCACCUUCUCUGAGAGAUUAACA,0.571 ± 0.025
10,UUCACUCUCACCAUCUCUGAGAGAUUAACA,0.465 ± 0.024
11,AUCACUGUCACCUUCUCUGAGAGAUUAACA [g2:g30:cont:t1A],0.734 ± 0.035
12,UACACUGUCACCUCUCUCUGAGAGAUUAACA,0.425 ± 0.029
13,UUCACUGUCAGGUUCUCUGAGAGAUUAUGA,0.0127 ± 0.003
14,AUCACUGUCAGCUUCUCUGAGAGAUUAACA,0.802 ± 0.044
15,UAGACUGUCACGCUUCUCUGAGAGAUUAACA,0.563 ± 0.029
16,AUGACUGUCACCUUCUCUGAGAGAUUAACA,0.771 ± 0.037
17,AACACUGUCACCUUCUCUGAGAGAUUAAGA,0.189 ± 0.026
18,UAGAGUGUCAGCUUCUCUGAGAGAUUAACA,0.772 ± 0.044
19,UAGUGACUCACCUUCUCUCAGAGAUAAACA,0.0156 ± 0.0032
20,AUCCCUGUCACCUUCUCUGAGAGAUUAACA,0.644 ± 0.051
21,UAGUCUCUCACCAUCUCUGAGAGAUUAACA,0.0365 ± 0.0075
22,UAGACUGUCACUUCUCUGAGAGAUUAACA,0.466 ± 0.041
23,UAGUCUGUCACCAUCUCUGAGAGAUAAACA,0.246 ± 0.025
24,AUCACUGAGACCUUCUCUGAGAGAUAUUGA,0.0157 ± 0.0047

row,Sequence,pre-steady-state target cleavage rate
1,UCCACUGUCACCUUCUCUGAGAGAUUAACA,0.68 ± 0.028
2,UUCACUGUCUGCUUCUCUGAGAGAUUAACA,0.639 ± 0.038
3,UAGACUGUCACCCUUCUCUGAGAGAUUAACA,0.517 ± 0.042
4,UAGUGUGACACCUUCUCUGAGAGAUUAUGA,0.0202 ± 0.0074
5,UUCACUGUCACCGUCUCUGAGAGAUUAACA,0.509 ± 0.022
6,AUCACUGUCACCUUCACUGAGAGAUUUUGA,0.339 ± 0.082
7,UACACUGUCACCUUCUCUGAGAGAUUAACC [g2:g28:cont:t1C],0.391 ± 0.034
8,AUCACUGUCACCUUCUCUGAGAGAUUAACU [g2:g30:cont:t1U],0.526 ± 0.057
9,UACACUGUCACCUUGUCUGAGAGAUUAACA,0.355 ± 0.042
10,AACACUGUCACGUUCUCUGAGAGAUUAACA,0.71 ± 0.035
11,UACACUUGUCACCUUCUCUGAGAGAUUAACA,0.631 ± 0.088
12,UAGUGCGUCACCUUCUCUGAGAGAUUAACA,0.623 ± 0.04
13,UAGUCUGUCACCUUCUCUGAGACAUAAACA,0.0237 ± 0.0074
14,UAGAAUGUCACCUUCUCUGAGAGAUUAACA,0.652 ± 0.038
15,UAGAGUGUCACCUUCUCUGAGAGAUUAACA,0.72 ± 0.035
16,AACACUGUCACCUUCUCUGAGAGAUUAACA,0.746 ± 0.03
17,UUCACUGUCAGCUUCUCUGAGAGAUUAACA,0.723 ± 0.032
18,AUCACUGUUACCUUCUCUGAGAGAUUAACA,0.553 ± 0.033
19,UAGUGUGUCAGCUUCUCUGAGAGAUUAACA,0.561 ± 0.032
20,UACACCGUCACCUUCUCUGAGAGAUUAACA,0.78 ± 0.04
21,UUCACCUGUCACCUUCUCUGAGAGAUUAACA,0.73 ± 0.033
22,UACUACUGUCACCUUCUCUGAGAGAUUAACA,0.694 ± 0.032
